Bioassay records from PubChem.
Pf growth 48h – inhibits P. falciparum growth in the first generation, 48 h; P. falciparum luciferase growth in erythrocytes, 48 h; Potency, µM (top dose mostly 28.7 µM), inactives show top-dose activity change, negative = inhibition, actives largely listed as inhibitors; 5.9% of 310,000 active; AID 504832
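First compound was added to culture medium, then infected red cells at 0.1% parasitemia and 2% hematocrit (final). After incubation at 37 C under 5% CO2, luciferase detection reagent was dispensed and light output recorded.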
AMA1 RON2 block – inhibitors of Plasmodium falciparum AMA1-RON2 interaction. AlphaScreen AMA1-biotinylated RON2 peptide binding. Potency, µM (titrated, usually from 58.2 µM), for inactives: at the highest dose activity change, negative = inhibition, actives largely listed as inhibitors. 0.2% of 360,000 active;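 further: 0% = vehicle wells and -100% = peptide control; nearly all actives have a fitted effect of over 45% in size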
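AMA1 (3D7) with his tag at 25 nM final met compounds first, then biotinylated RON2 peptide at 25 nM; detection used donor plus acceptor beads, 10 µg/mL apiece, read by AlphaScreen after 30 min at room temperature.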
Vaccinia Venus – inhibitors of vaccinia virus (Venus reporter) | Vaccinia virus Venus reporter expression, fluorescence | Potency, µM (doses to about 36.5 µM), for the others: top-dose activity change, negative = inhibition, actives largely listed as inhibitors | 0.46% of 330,000 active; calls by dose curve; tested in A549 cells; further: nearly all actives have a fitted effect of over 30% in size
Pf growth 96h – inhibits malaria parasite growth, 96 h; P. falciparum luciferase reporter growth, 96 h; Potency, µM (doses to about 28.7 µM), without a hit: at the highest dose activity change, negative = inhibition, usual class: inhibitors; 6.9% of 320,000 active; AID 504834
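Cell-based qHTS: luciferase-tagged P. falciparum in erythrocytes (2% hematocrit, 0.05% parasitemia final) incubated with compounds for 96 hours, 37 C, 5% CO2; luciferase detection reagent then added and luminescence measured.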
VACV mCherry inh – vaccinia inhibition (mCherry reporter); Vaccinia virus mCherry reporter infection, fluorescence; Potency, µM (titrated, usually from 36.5 µM), for the others: top-dose activity change, negative = inhibition, hits mostly inhibitors; 0.63% of 310,000 active; calls by dose curve; tested in A549 cells; further: nearly all actives have a fitted effect of over 35% in size
The depositor's hits bear a star; i = inactive; u = inconclusive; x = not tested or not shown; ! = not active in a repeat; [ ] = dose if it differs, or a comment. Hits are enriched below; roughly 8.7% of the tested compounds scored in any of these assays. Unless noted, the call rests on the fitted dose curve; in most records, active means well fitted curve in the direction sought with a large enough effect; inconclusive means small, poorly fitted or top-dose-only effect, or another doubt; inactive means no such curve, though single readings can be large; an effect the other way counts as inactive or inconclusive. Unless noted, on the % scale 0 is the no-effect control and ±100 the full control effect; potency means the concentration at half of the fitted maximal effect.

SMILES	Pf growth 48h	AMA1 RON2 block	Vaccinia Venus	Pf growth 96h	VACV mCherry inh
COc1ccc(Nc2nc(-c3cccs3)cs2)cc1	316%	-4%	x	0.52µM*	x
O=C(Nc1ccc(F)cc1F)N1CCN(CCc2ccccc2)CC1	2.3µM*	3%	-13%	27%	-12%
c1coc(CNc2ncnc3nc[nH]c23)c1	-8%	-1%	-15%	9.3µM*	-5%
Cc1sc2c(c1C)c(=O)n(Cc1ccccc1)c(=O)n2CC(=O)Nc1cccc(Cl)c1	x	x	-25%	x	-16%
CC1CC(C)C[N+](=C2C=C(N3CCCC3)CC(C)(C)C2)C1 (stereo not given)	0.37µM*	1%	x	u	x
CC(C)(C)OC(=O)NCCCC[C@H](NC(=O)c1nc[nH]c1C(=O)NC1CCN(C(=O)OC(C)(C)C)CC1)C(=O)OC(C)(C)C	2.1µM*	133%	u	2.3µM*	i
CN(C[C@@H](CC1CCCCC1)N(C[C@H](Cc1ccccc1)N(CCc1ccccc1)N=O)N=O)N=O	u	-2%	-15%	12µM*	-7%
CC[C@@]1(O)CC2CN(CCc3c([nH]c4ccccc34)[C@](C(=O)OC)(c3cc4c(cc3OC)N(C)C3[C@@](O)(C(=O)OC)C(OC(C)=O)[C@]5(CC)C=CCN6CC[C@@]43C65)C2)C1 (stereo not given in full)	0.76µM*	x	x	0.54µM*	x
COc1cccc2cc(C(=O)N3CCCCCCC3)c(=O)oc12	u	-6%	0%	1%	-8%
Cc1cc2oc(=O)cc(CN3CCN(S(=O)(=O)c4cccs4)CC3)c2cc1C	u	0%[11.6 µM]	-5%	7.4µM*	-7%
COc1ccc2cc(CNCc3ccccc3Cl)c(N3CCCC(CO)C3)nc2c1 (stereo not given)	x	x	8%	x	-6%
COc1ccccc1N1CCN(c2ncnc3c2cnn3-c2cc(Cl)ccc2C)CC1	x	x	10µM*	x	10µM*
COc1ccc(OC)c(NC(=O)Cn2c(-c3ccc(Cl)cc3)noc2=O)c1	4.1µM*	-13%	x	173%	x
Cc1cccc(CC(=O)NCc2nc3cccnc3n2Cc2ccc(F)cc2)c1	x	x	-7%	x	-12%
O=C(/C=C1\NC2(CCCC2)Cc2ccccc21)C(=O)N/N=C/c1ccccc1O	0%	42%	u	0%	13µM*
Cc1ccc(CC(=O)Nc2ncc([N+](=O)[O-])s2)cc1	75%	-3%	u	-20%	-26%
COc1cccc2c1C(=N)c1c(O)c3c(c(O)c1C2=O)CC(O)(C(C)=O)CC3OC1CC(N)C(O)C(C)O1 (stereo not given)	x	u	u	x	150%
CC(C)(C)c1csc(NC(=O)c2ccc(Cl)s2)n1	3.7µM*	19%	u	x	x
COc1ccc(N(C)S(=O)(=O)c2cccc(C(=O)NCc3ccc(C)cc3)c2)cc1	-11%	4%[11.6 µM]	-14%	5.9µM*	-27%
COc1ccc(Cl)cc1NC(=O)CCS(=O)(=O)c1cccc2nonc12	x	x	-23%	x	i
CCc1ccc(-c2cc3c(N4CCN(c5ccccc5)CC4)nccn3n2)cc1	x	x	-18%	x	-11%
Cc1nc(NC(=O)c2ccccc2)sc1-c1csc(Nc2ccc(Cl)cc2)n1	u	x	x	10µM*	x
COc1cc(OC)c(NC(=O)CCCn2nc(C)c3c(C)n(-c4ccccc4)nc3c2=O)cc1Cl	x	x	-7%	x	-8%
COc1ccc(C)c2sc(NC(=O)c3ccc(S(=O)(=O)N4CCCCC4)cc3)nc12	x	x	1%	x	-8%
CCn1c(C)nc2cc(-c3nc4n(n3)Cc3ccccc3-4)ccc21	0.19µM*	-3%	u	0.21µM*	x
SMILES	Pf growth 48h	AMA1 RON2 block	Vaccinia Venus	Pf growth 96h	VACV mCherry inh
O=C(CCl)Nc1cc(SCC(O)CO)cc([N+](=O)[O-])c1 (stereo not given)	u	-4%	4µM*	-21%	2.8µM*
COc1ccc(Nc2nc(-c3sc(NC(C)=O)nc3C)cs2)cc1	x	x	x	10µM*	x
CCCCCCCC[n+]1cccc(C(=O)N(CC)CC)c1	u	-7%	x	8.3µM*	x
S=C(NCCCN1CCOCC1)Nc1ccc(Cl)c(Cl)c1	-11%	1%	-12%	17µM*	-4%
O=C(Cn1c(=O)nc(-c2ccccc2)c2ccccc21)N1CCN(c2ccc(F)cc2)CC1	x	x	-6%	x	-12%
Cc1ccc(-n2ncc(C(=O)NCCCN3CCc4ccccc4C3)c2C2CCN(C(=O)OC(C)(C)C)CC2)c(C)c1	x	x	-23%	x	-23%
Cc1cccc(CSc2nc3c(c(-c4cccs4)c2C#N)CN(C)CC3)c1	u	-8%	-7%	u	-3%
CC(C)NCC(O)Cn1c2c(c3ccccc31)CCc1c-2cnn1-c1ccccc1 (stereo not given)	2.9µM*	-12%	11µM*	u	x
COc1ccccc1N1CCN(C(=O)Cn2ncc3ccsc3c2=O)CC1	x	x	3%	x	-14%
CCCC(=O)Nc1ccc(NC(=O)c2ccco2)cn1	82%	0%	-7%	8.3µM*	-16%
CCN(Cc1ccncc1)Cc1ccc2c(c1)CN(C(=O)c1ccc(C)cc1)CCO2	x	x	5%	x	-6%
CN1C(CC(=O)c2ccccc2)CCCC1CC(O)c1ccccc1 (stereo not given)	u	6%	-8%	x	-17%
Cc1cccc(C)c1OCC(O)Cn1nnc2ccccc21 (stereo not given)	17%	3%	-10%	-14%	x
CC(OC(=O)c1cc(O)c2ccccc2c1O)C(=O)Nc1ccc(C(N)=O)cc1 (stereo not given)	u	-17%	-17%	12µM*	u
O=c1[nH]c(=O)n(-c2ccc(F)cc2)c2c1C(C(F)(F)F)(C(F)(F)F)N=C(c1ccc(F)cc1)N2	u	17%	u	12µM*	u
Cc1ccc2c(CC(=O)Nc3ccc(S(=O)(=O)N4CCCCC4C)cc3)coc2c1 (stereo not given)	x	x	-11%	x	-18%
COc1ccccc1-n1c(-c2ccccc2)c[n+]2c1CCc1ccccc1-2	u	-2%	u	u	-17%
COc1ccccc1C1CC(c2c(-c3ccccc3)c3cc(Cl)ccc3[nH]c2=O)=NN1S(C)(=O)=O (stereo not given)	12µM*	-11%	11µM*	u	11µM*
O=C(NN1CCOCC1)c1cc(-c2cccc(Cl)c2)nc2ccccc12	1%	4%	x	25%	x
Cc1ccc(NC(=O)CNC(=O)Cn2c(C)cc3ccccc3c2=O)cc1F	x	x	5%	x	-6%
Cn1c(=O)oc2cc(S(=O)(=O)N3CCC(C(=O)N4CC=C(c5ccccc5)CC4)CC3)ccc21	x	6%	-16%	u	-14%
CCC1(C2CCN(Cc3cc4ccccc4o3)CC2)NC(=O)N(CC2COc3ccccc3O2)C1=O (stereo not given)	x	x	-35%	x	u
COc1ccc(CNCc2ccc(OC)c3ccccc23)cc1	1%	-18%	-8%	2.3µM*	-12%
CC(=O)N1CCc2c(sc3c2c(=O)n(Cc2ccccc2)c(=O)n3CC(=O)NCC2CCCO2)C1 (stereo not given)	0.37µM*	-1%	-9%	15%	i
CC[n+]1cccc(Br)c1	x	x	-10%	x	-12%
